Reference: the supplement of paper PMC6555819

Columns and labels:
Experiment in all cases: PBM binding z-score (relative to random genomic background probes); higher = stronger binding; sequences stand for … in GC…GCGATTGACAGCGTAGAATGAAGG
[1] = tested on: FXR:RXRa (NR concentration 270 nM, RXRa partner concentration 90 nM)
Procedure, shortened: (§1)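 Binding z-scores were set against random background probes. The data came from custom Agilent 4×180K protein-binding microarrays carrying double-stranded probes with 34-nt variable regions, incubated 1 h with ligand-free nuclear receptor dimers. Partner-specific antibodies detected binding, and scanned fluorescence was regression-normalized.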

[2] = tested on: LXRa:RXRa (NR concentration 270 nM, RXRa partner concentration 90 nM)
Procedure, shortened: as §1

[3] = tested on: LXRa homodimer (NR concentration 270 nM)
Procedure, shortened: as §1

[4] = tested on: LXRb:RXRa (NR concentration 270 nM, RXRa partner concentration 90 nM)
Procedure, shortened: as §1

[5] = tested on: LXRb homodimer (NR concentration 270 nM)
Procedure, shortened: as §1

[6] = tested on: PPARa:RXRa (NR concentration 270 nM, RXRa partner concentration 90 nM)
Procedure, shortened: as §1

[7] = tested on: PPARg:RXRa (NR concentration 180 nM, RXRa partner concentration 90 nM)
Procedure, shortened: as §1

[8] = tested on: PPARg:RXRa 270nM:90nM, anti-RXR (NR concentration 270 nM, RXRa partner concentration 90 nM)
Procedure, shortened: as §1

[9] = tested on: PPARg:RXRa 30nM:10nM, anti-RXR (NR concentration 30 nM, RXRa partner concentration 10 nM)
Procedure, shortened: as §1

[10] = tested on: PPARg:RXRa 90nM:30nM, anti-RXR (NR concentration 90 nM, RXRa partner concentration 30 nM)
Procedure, shortened: as §1

Row | Sequence | PBM binding z-score [1] | PBM binding z-score [2] | PBM binding z-score [3] | PBM binding z-score [4] | PBM binding z-score [5] | PBM binding z-score [6] | PBM binding z-score [7] | PBM binding z-score [8] | PBM binding z-score [9] | PBM binding z-score [10]
1 | CCTCGGAGGACAGAAGGACAGAGCTGTCCGCTTT | -0.348 | -0.559 | -0.63 | -0.942 | -0.907 | -0.733 | -0.176 | -0.854 | -1.07 | -0.86
2 | CCTAGCAGGCCAATCTGGGTCACTCGAGGCTTGA | -0.0192 | 1.35 | -0.447 | 0.667 | -1 | 2.98 | 1.69 | 1.96 | 0.0407 | 1.13
3 | GGAACGAGGGCAAGTTGGTAGCAGAGTTTGATGG | 0.88 | 0.565 | -0.29 | 0.202 | -0.428 | 1.58 | 0.752 | 0.875 | -0.334 | 0.0314
4 | AGAATGAGGCTATACGTAGATCAGGGAAGAAAGT | -0.393 | -0.526 | -0.213 | -0.708 | -0.243 | 0.0162 | 0.801 | 0.267 | 0.101 | 0.251
5 | TTACCAAGGTGAAGGTCGTTTATCCCTCTGTAGA | 1.45 | 1.55 | 0.229 | 1.54 | -0.0351 | 2.47 | 2.42 | 3.95 | 1.78 | 3.31
6 | TGTCAAAGTCCAAAGGTAACGTAAGTATCCACAC | -0.0292 | 0.605 | -0.413 | 0.55 | -0.353 | 1.61 | 2.27 | 2.93 | 1.07 | 2.43
7 | AGAACGAGAGCAATGAGTTGATAGCACGGGTGGC | -0.715 | -0.7 | -0.726 | -0.759 | -0.725 | -0.447 | 0.796 | -0.0173 | -0.196 | 0.0595
8 | AGACAAAGTTCATCTAGGTAACGTAAGATATGCT | 6.83 | 6.21 | 5.23 | 3.92 | 1.56 | 4.91 | 4.69 | 4.99 | 1.93 | 3.69
9 | CGAACTAGGTCATTGACAGGACAGTGACTAGTAA | 4.31 | 2.96 | 0.385 | 1.79 | 0.0478 | 4.71 | 7.47 | 6.11 | 3.43 | 5.59
10 | AGTCAGAGTTCAGGACGAGGTAACGTAAAGCACG | 3.72 | 3.51 | 0.881 | 1.82 | -0.0374 | 3.02 | 2.26 | 2.51 | 0.689 | 2.1
11 | ACTGACGGGTCAACGAGGTTATAGCACGCGTATA | 5.56 | 4.16 | 0.67 | 3.43 | 0.166 | 5.03 | 3.34 | 3.77 | 0.997 | 2.17
12 | TCTTGTAGATCAGCTGGTTAAGAAAGCTGGCCAA | 0.0372 | -0.146 | -0.717 | -0.0754 | -0.836 | 0.363 | -1.11 | 1.04 | 2.43 | 1.75
13 | GATACAGGGTCAAGGCCAGAGTGCGCGTATTGAT | 6.68 | 4.01 | 0.0458 | 3.51 | -0.343 | 5.4 | 5.81 | 5.34 | 2.09 | 4
14 | TCATATAGGTAAATGCTGGGTGAAAGTCCGATCT | 1.03 | 1.11 | 0.288 | 0.818 | 0.924 | 1.38 | 0.836 | 2.2 | 3.63 | 3.26
15 | GCTGCTAGGTAAACTGATGGTCAGCTAAAGCTCG | -0.373 | -0.492 | -0.956 | -0.723 | -0.701 | -0.566 | -0.301 | -0.644 | -0.739 | -0.98
16 | TCAGACAGGCGAAGGTAACTCAGGTACGCAGTCG | 0.672 | 1.16 | -0.549 | 0.255 | -0.893 | 0.184 | 0.517 | 1.53 | 3.02 | 2.41
17 | TCATATAGGTAATACAGGTGACAGTCGGCATCTA | 1.08 | 1.27 | 0.299 | 0.966 | 0.0585 | 1.77 | 1.81 | 2.52 | 3.86 | 3.05
18 | AGAATGTGGTTACCAAAGATCAGGGAAACGCTTG | -0.517 | 0.7 | -0.272 | -0.139 | -0.442 | -0.0504 | 0.469 | 0.425 | 0.333 | 0.271
19 | AACGAAAGGTCGTGAGGTGAGTATACAGAAAGGC | 5.67 | 4.36 | 0.174 | 3.32 | -0.0859 | 5.07 | 4.41 | 4.6 | 1.54 | 3.21
20 | TATACAGGGTAAAAGGCCAGAGTACGAATGTCGA | 0.526 | 0.732 | 0.094 | 0.483 | 0.559 | 2.02 | 3.63 | 4.11 | 2.26 | 3.82
